Measured values: publication PMC5540273 (PLoS ONE, 2017)

Columns and labels:
Details in all cases: concentration: 1 μM, replicates: in singlicate; n = 1
CLK2 = system: CLK2
CLK3 = system: CLK3
CLK4 = system: CLK4
CSF1R-autoinhibited = system: CSF1R-autoinhibited
CSF1R = system: CSF1R
CSK = system: CSK
CSNK1A1L = system: CSNK1A1L
CSNK1A1 = system: CSNK1A1
CSNK1D = system: CSNK1D
CSNK1E = system: CSNK1E
CSNK1G1 = system: CSNK1G1
CSNK1G2 = system: CSNK1G2
CSNK1G3 = system: CSNK1G3
CSNK2A1 = system: CSNK2A1
CSNK2A2 = system: CSNK2A2
CTK = system: T1, CTK
T1 construct: gene MATK

DAPK1 = system: DAPK1
DAPK2 = system: DAPK2
DAPK3 = system: DAPK3
DCAMKL1 = system: T2, DCAMKL1
T2 construct: gene DCLK1
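Further: KINOMEscan kinase panel screen.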

Structure (SMILES) | %Inh (CLK2) | %Inh (CLK3) | %Inh (CLK4) | %Inh (CSF1R-autoinhibited) | %Inh (CSF1R) | %Inh (CSK) | %Inh (CSNK1A1L) | %Inh (CSNK1A1) | %Inh (CSNK1D) | %Inh (CSNK1E) | %Inh (CSNK1G1) | %Inh (CSNK1G2) | %Inh (CSNK1G3) | %Inh (CSNK2A1) | %Inh (CSNK2A2) | %Inh (CTK) | %Inh (DAPK1) | %Inh (DAPK2) | %Inh (DAPK3) | %Inh (DCAMKL1)
c1ccc(Oc2ccc(Nc3ccnc4cc(-c5ccc(CN6CCCCC6)o5)ccc34)cc2)nc1 [GW567143] | 0% | 0% | 6% | 0% | 54% | 71% | 12% | 1% | 10% | 13% | 0% | 6% | 3% | 15% | 12% | 5% | 0% | 0% | 0% | 4%
Cc1ccc(-c2ccc3occ(-c4ccc(S(C)=O)cc4)c3c2)nn1 (stereo not shown) | 0% | 0% | 70% | 13% | 0% | 1% | 0% | 0% | 0% | 0% | 0% | 0% | 0% | 0% | 10% | 0% | 0% | 0% | 0% | 4%
CS(=O)(=O)c1cccc(CNc2nc(Nc3ccc4c(c3)CCC(=O)N4)ncc2C(F)(F)F)c1 | 22% | 0% | 24% | 0% | 20% | 1% | 0% | 0% | 0% | 0% | 0% | 4% | 0% | 17% | 51% | 0% | 0% | 0% | 11% | 36%
CC(C)NCC(Cc1ccccc1)NC(=O)c1cc(Br)c(-c2ccnc3[nH]ccc23)s1.Cl.Cl (stereo not shown) [GSK1383281] | 44% | 22% | 25% | 0% | 46% | 6% | 5% | 0% | 26% | 33% | 13% | 14% | 29% | 59% | 46% | 0% | 18% | 0% | 37% | 34%
CN(C)CCNS(=O)(=O)c1ccc(-c2ccnc3[nH]ccc23)cc1 [GSK977620] | 92.3% | 70% | 94.4% | 0% | 27% | 0% | 16% | 29% | 38% | 48% | 0% | 0% | 5% | 30% | 11% | 0% | 76% | 44% | 88% | 18%
CSc1ccc(NC2=C(c3ccc(Cl)cc3)C(=O)NC2=O)cc1 [SB-317658] | 26% | 0% | 19% | 0% | 30% | 21% | 0% | 20% | 1% | 6% | 0% | 15% | 0% | 0% | 25% | 19% | 0% | 0% | 0% | 0%
N#CC1(c2cccc(C(=O)Nc3cccc(Oc4ccc5nc(NC(=O)C6CC6)sc5n4)c3)c2)CC1 | 4% | 0% | 17% | 87% | 100% | 25% | 0% | 0% | 14% | 0% | 0% | 7% | 0% | 0% | 0% | 0% | 0% | 44% | 13% | 3%
Cc1ccc(NC(=O)c2ccnc(N3CCCCC3)c2)cc1-c1ccc(C(=O)NCC2CC2)cc1 [GW775610] | 0% | 0% | 0% | 5% | 23% | 0% | 20% | 1% | 0% | 0% | 0% | 20% | 0% | 0% | 0% | 25% | 100% | 0% | 12% | 0%
